The nature of assay [1]: qHTS assay to identify small molecule antagonists of the glucocorticoid receptor (GR) signaling pathway - cell viability counter screen (AID 720693; also: nearly all actives have a fitted effect of over 55% in size; also: potency is read from the fitted curve at half-maximal effect). (Quantitative high-throughput screening tests each substance at several concentrations.)
Assay [2] is described as follows: qHTS assay for identifying genotoxic compounds that show differential cytotoxicity against isogenic chicken DT40 cell lines with known DNA damage response pathways - wild type cell line (AID 743012). Also: nearly all actives have a fitted effect of over 60% in size. Also: potency is read from the fitted curve at half-maximal effect. Put shortly: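 Cytotoxicity in repair-proficient parental chicken DT40 cells serves as the comparator for Rad54/Ku70- and Rev3-deficient lines. Cells were exposed to compounds for 40 h at 37 C/5% CO2, and ATP-based luminescence (CellTiter-Glo) measured viability.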

A short description of assay [3]: qHTS assay for identifying genotoxic compounds that show differential cytotoxicity against isogenic chicken DT40 cell lines with known DNA damage response pathways - Rev3 mutant cell line (AID 743014). Also: nearly all actives have a fitted effect of over 55% in size. Also: potency is read from the fitted curve at half-maximal effect.
The nature of assay [4]: qHTS assay for identifying genotoxic compounds that show differential cytotoxicity against isogenic chicken DT40 cell lines with known DNA damage response pathways - Rad54/Ku70 mutant cell line (AID 743015). Also: nearly all actives have a fitted effect of over 60% in size. Also: potency is read from the fitted curve at half-maximal effect.
Assay [5] can be described thus: qHTS assay to identify small molecule antagonists of the androgen receptor (AR) signaling pathway - cell viability counter screen (AID 743033; also: nearly all actives have a fitted effect of over 45% in size; also: potency is read from the fitted curve at half-maximal effect).
For assay [6], the target named is Androgen receptor (Homo sapiens) (UniProt P10275). The experiment in a line: qHTS assay to identify small molecule antagonists of the androgen receptor (AR) signaling pathway (AID 743035; active = well fitted inhibition curve with a large enough effect in the signal ratio in the repeat runs, not every such curve was filed as active; the % refers to the signal ratio; also: potency is read from the fitted curve at half-maximal effect). Put shortly:
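Steps: seed AR-UAS-bla GripTite HEK293 cells, incubate 4 h at 37C; pin in test compound, then add agonist R1881; incubate 16 h at 37C; add LiveBLAzer B/G FRET substrate, 2 h at room temperature; read fluorescence.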

The target is the same in assay [7]. As to the kind of experiment: qHTS assay to identify small molecule agonists of the androgen receptor (AR) signaling pathway (AID 743036; active = well fitted activation curve with a large enough effect in the signal ratio in the repeat runs, with a control signal flat, not every such curve was filed as active; the % refers to the signal ratio). In short, it runs like this: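 In this Tox21 qHTS, 2,000 HEK293 AR-bla cells per well were incubated with compounds for 16 h at 37C and 5% CO2. Fluorescence intensity was recorded 2 h after adding LiveBLAzer B/G FRET substrate at room temperature.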

The target is the same in assay [8]. As to the kind of experiment: qHTS assay to identify small molecule agonists of the androgen receptor (AR) signaling pathway using the MDA cell line (AID 743040; also: potency is read from the fitted curve at half-maximal effect; as to all read-outs here: nearly all actives have a fitted effect of over 20% in size). Particulars: MDA-kb2 AR-luc cells, MMTV luciferase, 16 h; for activity change: stronger effect = higher value. In short, it runs like this:
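Cell-based luciferase reporter: MDA-kb2, MMTV promoter (AR + GR response elements). 16 h compound exposure at 37C; ONE-Glo, 30 min RT, luminescence.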

Assay [9] is described as follows: qHTS assay to identify small molecule antagonists of the androgen receptor (AR) signaling pathway using the MDA cell line - cell viability counter screen (AID 743041; also: nearly all actives have a fitted effect of over 45% in size). In short, it runs like this:
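In this qHTS counter assay, fluorescence intensity after CellTiter-Fluor addition indicated viability of MDA-kb2 AR-luc cells given compounds and R1881 for 16 h at 37C.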

Assay [10] addresses Androgen receptor (Homo sapiens) (UniProt P10275). As to the kind of experiment: qHTS assay to identify small molecule antagonists of the androgen receptor (AR) signaling pathway using the MDA cell line (AID 743042; also: nearly all actives have a fitted effect of over 55% in size; also: potency is read from the fitted curve at half-maximal effect). Put shortly:
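MDA-kb2 cells (human breast carcinoma, stably carrying an MMTV-luciferase reporter responsive to AR and GR) were plated at 3,000 cells/well and preincubated 5 hr at 37C, then given compound plus R1881 agonist for 16 h. ONE-Glo luminescence was read.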

Assay [11] in a line: qHTS assay to identify small molecule antagonists of the thyroid receptor (TR) signaling pathway - cell viability counter screen (AID 743064). Also: nearly all actives have a fitted effect of over 50% in size. Also: potency is read from the fitted curve at half-maximal effect. Put shortly:
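Counter screen for cytotoxicity: compound plus T3 (1 nM final) on GH3.TRE-Luc cells, 23.5 h at 37 °C, then fluorescence viability readout with CellTiter-Fluor.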

The nature of assay [12]: qHTS assay to identify small molecule antagonists of the thyroid receptor (TR) signaling pathway (AID 743065). Also: nearly all actives have a fitted effect of over 55% in size. Also: potency is read from the fitted curve at half-maximal effect. In short, it runs like this:
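GH3.TRE-Luc rat pituitary cells carrying two TR response elements driving luciferase were plated for 4 h, given compound plus 1 nM T3 (final), and incubated 23.5 h at 37 C. ONE-Glo luminescence measured reporter inhibition; CellTiter-Fluor fluorescence tracked cytotoxicity.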

The test system of assay [13] is thyroid hormone receptor (rat, GH3 cells). As to the kind of experiment: qHTS assay to identify small molecule agonists of the thyroid receptor (TR) signaling pathway (AID 743066; calls by dose curve).
A short description of assay [14]: qHTS assay to identify small molecule antagonists of the estrogen receptor alpha (ER-alpha) signaling pathway - cell viability counter screen (AID 743074; calls by dose curve;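 also: HEK293 cells carrying ER-alpha-UAS-bla reporter stimulated with 17beta-estradiol; nearly all actives have a fitted effect of over 45% in size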; also: potency is read from the fitted curve at half-maximal effect).
Assay [15] is described as follows: qHTS assay to identify small molecule antagonists of the estrogen receptor alpha (ER-alpha) signaling pathway using the BG1 cell line - cell viability counter screen (AID 743081).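 Also: compound given together with 17beta-estradiol as the ER stimulus; nearly all actives have a fitted effect of over 45% in size.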 Also: potency is read from the fitted curve at half-maximal effect.
For assay [16], the target named is Aromatase (Homo sapiens) (UniProt P11511). The experiment in a line: qHTS assay to identify aromatase inhibitors (AID 743083). Also: nearly all actives have a fitted effect of over 55% in size. Also: potency is read from the fitted curve at half-maximal effect.
In assay [17] the target is Estrogen receptor (Homo sapiens) (UniProt P03372). As to the kind of experiment: qHTS assay to identify small molecule antagonists of the estrogen receptor alpha (ER-alpha) signaling pathway (AID 743069; active = well fitted curve in the direction sought with a large enough effect in the signal ratio in the repeat runs, not every such curve was filed as active; the % refers to the signal ratio). In short, it runs like this: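 A 17beta-estradiol challenge was applied right after compound transfer to ER-alpha-UAS-bla HEK293 cells previously kept in charcoal-stripped serum. Plates stood 18 hr at 37C and 5% CO2; fluorescence was read following 2 hr FRET substrate loading at room temperature.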

Assay [18] has the same target. As to the kind of experiment: qHTS assay to identify small molecule agonists of the estrogen receptor alpha (ER-alpha) signaling pathway (AID 743075; calls by dose curve;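 also: HEK293 GripTite cells with ER-alpha and UAS-driven beta-lactamase reporter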).
For assay [19] the target is unchanged. The experiment in a line: qHTS assay to identify small molecule agonists of the estrogen receptor alpha (ER-alpha) signaling pathway using the BG1 cell line (AID 743079). Also: nearly all actives have a fitted effect of over 20% in size. Also: potency is read from the fitted curve at half-maximal effect. As to conditions: BG1Luc4E2 cells, ERE-luciferase agonist, 22 h; activation: at 70.3 µM (top of the series) unless noted.
Assay [20] can be described thus: qHTS assay to identify small molecule antagonists of the estrogen receptor alpha (ER-alpha) signaling pathway using the BG1 cell line (AID 743080; calls by dose curve;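 also: BG1 cells stimulated with 17beta-estradiol alongside compound; nearly all actives have a fitted effect of over 25% in size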). In short, it runs like this:
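Readout is ONE-Glo luminescence, taken 30 min at room temperature after reagent addition, preceded by a CellTiter-Fluor viability read; BG1-Luc-4E2 cells had received compound and 17beta-estradiol for 21.5 h at 37 C.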

“And” between values parts separate entries of the source, which are not always exact repeats. Identical values can stand only once. Records with an inconclusive call do not appear. A structure can be active in one record and inactive in another. The source made the active and inactive calls. Unless noted, calls follow the shape of the dose curve; as a rule, active = well fitted curve in the direction sought with a large enough effect in the repeat runs; inconclusive = weak or mixed curves; inactive = no such curve, though single readings can be large; an effect the other way counts as inactive or inconclusive.
% is scaled to controls: 0 for no effect and ±100 for the full control effect.

Chain of Aromatase (Homo sapiens) (P11511 whole entry, looked up): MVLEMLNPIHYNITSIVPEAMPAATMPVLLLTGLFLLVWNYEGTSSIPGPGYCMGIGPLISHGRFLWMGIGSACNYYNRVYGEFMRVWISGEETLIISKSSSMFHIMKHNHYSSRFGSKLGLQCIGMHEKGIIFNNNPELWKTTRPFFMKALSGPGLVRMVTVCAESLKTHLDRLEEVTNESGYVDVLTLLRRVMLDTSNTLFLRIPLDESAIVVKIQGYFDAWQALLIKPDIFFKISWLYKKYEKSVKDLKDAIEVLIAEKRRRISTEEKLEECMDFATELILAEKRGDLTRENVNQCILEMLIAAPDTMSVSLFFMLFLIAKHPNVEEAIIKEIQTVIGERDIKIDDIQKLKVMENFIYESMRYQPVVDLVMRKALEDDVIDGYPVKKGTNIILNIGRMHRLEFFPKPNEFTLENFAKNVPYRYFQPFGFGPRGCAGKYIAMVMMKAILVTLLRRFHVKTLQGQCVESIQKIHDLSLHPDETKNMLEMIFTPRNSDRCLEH
Chain of Androgen receptor (Homo sapiens) (P10275 whole entry, looked up): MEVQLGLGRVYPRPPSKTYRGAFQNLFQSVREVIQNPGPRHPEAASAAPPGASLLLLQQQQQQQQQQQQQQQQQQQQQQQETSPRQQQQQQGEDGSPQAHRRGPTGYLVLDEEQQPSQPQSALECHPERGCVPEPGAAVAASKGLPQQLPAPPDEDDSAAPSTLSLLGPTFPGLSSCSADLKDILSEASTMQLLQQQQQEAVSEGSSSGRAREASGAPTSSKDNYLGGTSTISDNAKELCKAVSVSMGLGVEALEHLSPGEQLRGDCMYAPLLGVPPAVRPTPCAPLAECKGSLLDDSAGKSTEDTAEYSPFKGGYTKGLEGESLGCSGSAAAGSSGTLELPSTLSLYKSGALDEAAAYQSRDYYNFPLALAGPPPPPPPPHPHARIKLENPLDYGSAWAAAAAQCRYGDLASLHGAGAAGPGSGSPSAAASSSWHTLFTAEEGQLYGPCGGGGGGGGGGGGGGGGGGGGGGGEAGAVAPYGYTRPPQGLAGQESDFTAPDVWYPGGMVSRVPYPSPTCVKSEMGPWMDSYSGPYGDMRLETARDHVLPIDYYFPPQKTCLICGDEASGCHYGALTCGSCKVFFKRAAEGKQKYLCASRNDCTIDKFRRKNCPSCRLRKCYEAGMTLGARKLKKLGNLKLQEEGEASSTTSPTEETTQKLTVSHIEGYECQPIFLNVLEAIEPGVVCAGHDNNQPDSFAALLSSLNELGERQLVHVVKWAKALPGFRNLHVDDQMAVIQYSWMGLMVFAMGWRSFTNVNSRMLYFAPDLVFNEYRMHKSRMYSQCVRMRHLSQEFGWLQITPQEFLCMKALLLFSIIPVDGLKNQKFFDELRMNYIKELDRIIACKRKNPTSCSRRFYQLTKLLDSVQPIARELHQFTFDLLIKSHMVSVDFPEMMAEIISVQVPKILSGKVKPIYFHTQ
Chain of Estrogen receptor (Homo sapiens) (P03372 whole entry, looked up): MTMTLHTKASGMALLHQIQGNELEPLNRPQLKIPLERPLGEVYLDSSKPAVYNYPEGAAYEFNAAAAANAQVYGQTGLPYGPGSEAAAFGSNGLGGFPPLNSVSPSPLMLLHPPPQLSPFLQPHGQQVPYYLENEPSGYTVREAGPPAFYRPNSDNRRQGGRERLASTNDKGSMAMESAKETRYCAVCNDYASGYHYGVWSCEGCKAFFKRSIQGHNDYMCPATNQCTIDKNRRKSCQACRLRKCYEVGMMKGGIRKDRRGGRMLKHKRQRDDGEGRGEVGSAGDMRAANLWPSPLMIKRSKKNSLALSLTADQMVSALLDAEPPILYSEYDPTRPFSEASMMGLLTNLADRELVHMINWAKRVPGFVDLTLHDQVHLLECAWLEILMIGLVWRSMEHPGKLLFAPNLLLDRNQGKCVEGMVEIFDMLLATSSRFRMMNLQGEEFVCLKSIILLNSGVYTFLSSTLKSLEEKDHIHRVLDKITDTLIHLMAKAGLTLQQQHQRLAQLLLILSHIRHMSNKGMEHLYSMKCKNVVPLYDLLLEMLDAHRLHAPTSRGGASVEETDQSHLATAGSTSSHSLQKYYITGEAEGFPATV

As to `S=c1[nH]c2ccccc2[nH]1`, the Potency result in [1], in assay [2], in [3], in [4], in assay [5] and in assay [6] was “inactive” in each case. In addition, the Potency entry in [7], in [9], in assay [10], in [11], in assay [12] and in assay [13] was “inactive” throughout. Moreover, the Potency entry in assay [14], in assay [15] and in [16] was “inactive” throughout. For the same compound, in assay [8], the Potency is 3.86 µM (active). The activity change in assay [8] (at 70.3 µM (top of the series)) was -1.99% (inactive).
With `NC(=O)CN1CCCC1=O`, the Potency entry in assay [1], in assay [2], in [3], in assay [4], in [5] and in [9] was “inactive” each time. For the same compound, the Potency entry in assay [11], in [13], in assay [14], in assay [15] and in assay [16] was “inactive” in each case.
Consider `COP(=O)(NC(C)=O)SC` (stereo not drawn), for which the Potency result in assay [1], in [5], in assay [9], in [11], in [13] and in assay [14] was “inactive” throughout. The Potency entry in assay [15] and in assay [16] was “inactive” in each case. The Potency entry in [2] is “inactive and 68.6 µM (active)”; in assay [3], “inactive and 27.3 µM (active)”; in assay [4] it was “inactive and 30.6 µM (active)”.
With `CCC1(c2ccc(N)cc2)CCC(=O)NC1=O` (stereo not drawn), the Potency result in assay [1], in [2], in assay [3], in assay [4], in [5] and in assay [6] was “inactive” throughout. For the same compound, the Potency entry in assay [7], in [9], in assay [10], in assay [11], in assay [13] and in assay [17] was “inactive” throughout. In addition, the Potency entry in [14], in [18], in assay [19], in [20] and in [15] was “inactive” in each case. Besides, in assay [8] (at 70.3 µM (top of the series)), the activity change is -1.61% (inactive) and 2% (inactive).
On to `COP(=S)(OC)SCn1nnc2ccccc2c1=O`, for which the Potency entry in [1], in assay [5], in assay [6], in [7], in assay [9] and in [11] was “inactive” each time. The Potency result in assay [13], in assay [17], in [14], in assay [18], in [19] and in assay [20] was “inactive” throughout. In [15], the Potency result was “inactive”. Further, the Potency in assay [2] is 43.3 µM (active); in assay [3] it was 60 µM (active) and 61.1 µM (active); in [4], 60 µM (active) and 61.1 µM (active); in assay [16], 54.5 µM (active). In addition, the activity change in assay [8] (at 70.3 µM (top of the series)) is -2.47% (inactive) and -4.42% (inactive).
`CC(C)=CC1C(C(=O)OCN2C(=O)C3=C(CCCC3)C2=O)C1(C)C` (stereo not drawn): the Potency result in [1], in assay [3], in assay [5], in [7], in assay [10] and in assay [13] was “inactive” throughout. Further, the Potency result in [14], in [15] and in assay [16] was “inactive” throughout. The figures for the Potency in assay [2], in assay [4] and in [6] were 43.3 µM (active), 27.3 µM (active) and 43.6 µM (active), respectively. Besides, in assay [8] (at 70.3 µM (top of the series)), the activity change is 7.43% (inactive) and -10.5% (inactive).
For the compound `C[N+](C)(C)C`, the Potency entry in assay [1], in [2], in assay [3], in [4], in [5] and in [9] was “inactive” throughout. Further, the Potency result in assay [11], in assay [13], in [17], in assay [14], in assay [18] and in [20] was “inactive” in each case. Moreover, the Potency entry in [15] and in [16] was “inactive” throughout. The Potency result in assay [19] is “inactive and 49.1 µM (active)”.
`O=[N+]([O-])c1ccc(Cl)c([N+](=O)[O-])c1`: the Potency in assay [1] is 19.8 µM (active); in assay [2], 2.77 µM (active) and 1.72 µM (active); in [3] it was 1.75 µM (active) and 2.17 µM (active); in assay [4], 1.24 µM (active) and 1.93 µM (active); in [5], 11.1 µM (active) and 17.4 µM (active); in [6], 9.92 µM (active) and 19.5 µM (active). Also, the Potency is 8.77 µM (active) and 8.63 µM (active) in assay [10]; 15.6 µM (active) and 6.11 µM (active) in assay [11]; 4.39 µM (active) and 4.86 µM (active) in assay [12]; 49.7 µM (active) and 24.5 µM (active) in [14]; 62.1 µM (active) and 61.1 µM (active) in assay [15]; 6.21 µM (active) and 8.63 µM (active) in assay [16]. Moreover, the activity change was -11.5% (inactive) in assay [8] (at 70.3 µM (top of the series)) and -10.5% (inactive) in assay [8] (at 95 µM (top of the series)). Besides, the Potency result in [13] and in [18] was “inactive” in each case.
On to `CC(C)Nc1nc(Cl)nc(NC(C)C)n1`, for which the Potency result in assay [1], in [2], in assay [3], in assay [4], in assay [5] and in assay [9] was “inactive” in each case. The Potency entry in assay [11], in [12], in [13], in assay [17], in assay [14] and in assay [18] was “inactive” in each case. Besides, the Potency entry in assay [19], in [20], in assay [15] and in assay [16] was “inactive” each time.
With `CCCCOCCOC(C)=O`, the Potency result in assay [1], in assay [2], in [3], in assay [4], in [5] and in assay [9] was “inactive” each time. Further, the Potency result in [11], in [13], in [17], in [14], in assay [18] and in assay [19] was “inactive” throughout. The Potency entry in assay [20], in [15] and in assay [16] was “inactive” in each case.
As for `Nc1ccc2ccccc2c1`, the Potency entry in assay [1], in assay [2], in assay [4], in assay [5], in assay [9] and in assay [11] was “inactive” each time. Moreover, the Potency result in assay [13], in assay [17], in assay [18], in [19], in [15] and in assay [16] was “inactive” each time. The Potency entry in assay [3] is “inactive and 68.6 µM (active)”.
On to `O=NN1CCOCC1`, for which the Potency result in [1], in assay [2], in assay [3], in assay [4], in [5] and in assay [9] was “inactive” throughout. The Potency result in assay [11], in [13], in assay [17], in assay [14], in [18] and in [19] was “inactive” each time. The Potency result in [20], in [15] and in assay [16] was “inactive” throughout.

Values taken from PubChem BioAssay (Tox21).
